Assay results from PubChem BioAssay AID504329 (Southern Research Specialized Biocontainment Screening …, 2011).
Among all 340,000 compounds or so, about 1,000 (0.29%) were called active. No stated cut-off is given here; in the data, inconclusive means inhibition above about 27% without an active follow-up result; inactive means below that. Not all results are given here. Potency and affinity values are given separately.

test: NS1A inhibition, H1N1 influenza, cell based functional assay (AID 504329); details: percent inhibition, at 12.5 µM, active compounds read high

| Structure (SMILES) | inhibition |
| --- | --- |
| CC(C)(NO)/C(=N/O)c1cccs1 | 3.4% (inactive) |
| CC(C(=O)N1CCc2ccccc21)N1CCN(c2cccc(C(F)(F)F)c2)CC1 (stereo not given) | -0.63% (inactive) |
| CCOC(=O)CSC1=N/C(=C\c2ccc(OC)c(OC)c2)C(=O)N1C | 2.72% (inactive) |
| COc1ccc(-c2ccc3nnc(SCC(=O)N4CCCC4)n3n2)cc1 | -5.09% (inactive) |
| O=C(Nc1nccs1)c1cccnc1Cl | -9.22% (inactive) |
| CCc1nnc(NCn2nc(C)cc2C)s1 | 6.15% (inactive) |
| C=CCc1c(C)nc(C)nc1N/N=C/c1ccc(F)cc1 | -0.47% (inactive) |
| C=CCc1c(C)nc(C)nc1N/N=C/c1ccccc1 | -4.1% (inactive) |
| Oc1ccc(/C=N/Nc2ccnc3cc(Cl)ccc23)c(O)c1 | -16% (inactive) |
| Oc1ccc(/C=N/Nc2nccnc2Cl)cc1 | 5.54% (inactive) |
| Cc1c(OCC(F)(F)F)ccnc1CSc1nc2ccccc2[nH]1 | -9.09% (inactive) |
| CCOc1ccc(OCCC(=O)N(CCCOC)c2c(N)n(Cc3ccccc3)c(=O)[nH]c2=O)cc1 | -2.75% (inactive) |
| O=C1NC(=O)c2cc3ccccc3cc21 | -8.8% (inactive) |
| O=C(Cn1ccccc1=O)NCc1ccc(F)cc1 | -15.8% (inactive) |
| CCOc1ccc(NC2=CC(=O)C(=O)c3ccccc32)cc1 | -7.73% (inactive) |
| Cc1cccc(NC2=C(NCCO)C(=O)c3ccccc3C2=O)c1 | 26.8% (inactive) |
| NC1=C(Br)C(=O)c2ccccc2C1=O | 1.89% (inactive) |
| O=C1C(Cl)=C(Nc2ccc(O)cc2)C(=O)c2ccccc21 | 13.6% (inactive) |
| COc1ccc(NC2=C(NCCO)C(=O)c3ccccc3C2=O)cc1 | 23.4% (inactive) |
| COc1ccc(NC2=C(c3ccc(OC)cc3)C(=O)c3ccccc32)cc1 | 5.77% (inactive) |
| COC1=C(Nc2ccccc2)C(=O)C(OC)=C(Nc2ccccc2)C1=O | 8.96% (inactive) |
| COc1ccc(C2=C(Nc3ccccc3)c3ccccc3C2=O)cc1 | -2.55% (inactive) |
| CSCCC(=O)NC1CCCN(CCc2ccccc2)C1 (stereo not given) | -10.8% (inactive) |
| O=C(NC1=NCCS1)c1cc(-c2cccs2)nc2ccccc12 | 1.99% (inactive) |
| Clc1cccc(CN2CCCCCCC2)c1Cl | -8.07% (inactive) |

| Structure (SMILES) | inhibition |
| --- | --- |
| COc1cc(C2NC(=O)NC(C)=C2C(=O)OC2CCC(C)CC2)ccc1O (stereo not given) | -1.48% (inactive) |
| CCC(=O)Nc1nc(-c2ccccc2)nc(SC)c1C(C)=O | 5.59% (inactive) |
| O=C(NCCCN1CCCC1=O)C(=O)NCC1OCCCN1S(=O)(=O)c1cc(F)ccc1F (stereo not given) | -6.67% (inactive) |
| Cc1ccc(C(=O)N2CCN(c3ccc(NC(=O)c4cccnc4Cl)cc3)CC2)cc1 | 0.28% (inactive) |
| CC(=O)c1ccc(NC2=C(N3CCOCC3)C(=O)c3ccccc3C2=O)cc1 | 3.86% (inactive) |
| CCN(CC)c1ccc(NC2=C(Cl)C(=O)c3ccccc3C2=O)cc1 | 27.5% (inactive) |
| Cc1ccc(NC2=C(N3CCCCC3)C(=O)c3ccccc3C2=O)cc1 | 28.7% (inactive) |
| COc1ccc(C2=C(Nc3ccc(C)cc3)c3ccccc3C2=O)cc1 | -3.38% (inactive) |
| COC1=C(Nc2ccc(OC)cc2)C(=O)C(OC)=C(Nc2ccc(OC)cc2)C1=O | 0.15% (inactive) |
| COc1ccc(NC2=C(NC(C)=O)C(=O)c3ccccc3C2=O)cc1 | 0.92% (inactive) |
| O=C1C(Cl)=C(Nc2ccccc2)C(=O)c2ccccc21 | -3.5% (inactive) |
| Cc1ccc(NC2=C(Cl)C(=O)c3ccccc3C2=O)cc1 | 2.23% (inactive) |
| CC(C)CC(OC(=O)c1cccs1)C(=O)NCC1CCCO1 (stereo not given) | 11.2% (inactive) |
| COc1ccccc1N1CCN(C(=O)c2ccc(S(=O)(=O)N3CCCC3)cc2)CC1 | 4.29% (inactive) |
| COc1ccc(NC(=O)COC(=O)CCc2ccc(S(=O)(=O)N3CCOCC3)cc2)cc1Cl | -1.5% (inactive) |
| CCOC(=O)c1sc2nc(N3CCOCC3)c3c(c2c1N)CCC3 | 8.09% (inactive) |
| Cc1ccc(CNC(=O)Cn2nnc3ccccc3c2=O)cc1 | -3.7% (inactive) |
| COC(=O)c1ccc(NC(=S)NC2CC(C)(C)NC(C)(C)C2)cc1 | -11.7% (inactive) |
| CCOC(=O)C1(CCCc2ccccc2)CCN(C(=O)c2cnn(CC)c2)CC1 | 0.777% (inactive) |
| O=C(NC(=S)Nc1ccc(F)c([N+](=O)[O-])c1)c1ccccc1F | 6.76% (inactive) |
| COc1cc(/C=C/C(=O)OCC(=O)NCCN2C(=O)CSC2=O)ccc1OCC#N | 1.99% (inactive) |
| CC(C)CN(C(=O)CCC(=O)OCc1ccc(Cl)cc1Cl)c1c(N)n(CC(C)C)c(=O)[nH]c1=O | -1.56% (inactive) |
| CCN(Cc1ccccc1)c1ccc(/C=N/NS(=O)(=O)c2ccc(C)c([N+](=O)[O-])c2)cc1 | -1.19% (inactive) |
| CCN(CC)c1ccc(N=Nc2nn(C)c(C)c2[N+](=O)[O-])cc1 | 9.15% (inactive) |
| Cn1c2c(c(=O)n(C)c1=O)C(c1ccc(F)cc1)C(C#N)=C(N)O2 (stereo not given) | -0.36% (inactive) |

| Structure (SMILES) | inhibition |
| --- | --- |
| Cc1cccc(/C=N/NC(=O)c2ccc(NC(=O)c3ccccc3C)cc2)n1 | -6.91% (inactive) |
| CCNC(=O)C(=O)N1CCC2(CC1)OCCN2S(=O)(=O)c1ccc(C)cc1 | 5.17% (inactive) |
| CCC(=O)/C=C1\Sc2ccc(OC)cc2N1CCO | 7.02% (inactive) |
| CCC(/C=C1\Sc2ccc(OC)cc2N1CC)=C\c1sc2ccc(OC)cc2[n+]1CCCS(=O)(=O)[O-] | -0.43% (inactive) |
| O=C(COC(=O)/C=C/c1ccccc1[N+](=O)[O-])NC1CC1 | 0.04% (inactive) |
| OCCN(Cc1ccccc1)Cc1ncccc1O | -15.6% (inactive) |
| CCN(CC)Cc1ccccn1 | 0.25% (inactive) |
| CCn1c(SCC(=O)NC(C)c2ccccc2)nc2ccccc21 (stereo not given) | 6.4% (inactive) |
| COc1ccc(C(C)(C)C)cc1NC(=O)COC(=O)CSCc1c(C)noc1C | 12.6% (inactive) |
| COC(=O)C1=C(C(=O)OC)SC(=C2C(=S)C(C)(C)N(C(=O)C(C)C)c3ccccc32)S1 | 26.5% (inactive) |
| COC(=O)C1=C(C(=O)OC)SC(=C2C(=S)C(C)(C)N(C(=O)CC(C)C)c3ccccc32)S1 | 18.9% (inactive) |
| CC(=O)C1=C(C)N(Cc2ccccc2)C(=O)N[C@H]1c1cccc(F)c1 | -6.27% (inactive) |
| CC(C)=C(NC(=O)c1ccccc1)C(=O)Nc1ccc(C(=O)O)cc1 | -12.3% (inactive) |
| O=C1C=C(O)c2cccc(O)c2C1=O | 3.19% (inactive) |
| O=C1C(=O)c2c(ccc3ccccc23)-c2ccccc21 | 0.1% (inactive) |
| CC(=O)c1ccc(S(=O)(=O)N(CCCO)Cc2cc3cc4c(cc3[nH]c2=O)OCCO4)cc1 | -6.83% (inactive) |
| COCCNC(=S)Nc1ccc2nc(N3CCN(C)CC3)cc(C)c2c1 | 8.16% (inactive) |
| O=C(CNS(=O)(=O)c1ccccc1)Nc1ccccc1Br | -10.4% (inactive) |
| Cc1c(NC(=S)N/N=C/C=C/c2ccc([N+](=O)[O-])cc2)c(=O)n(-c2ccccc2)n1C | 1.25% (inactive) |
| Cc1c(NC(=S)N/N=C/c2ccc(O)cc2)c(=O)n(-c2ccccc2)n1C | -9.33% (inactive) |
| Cc1c(NC(=S)N/N=C/c2ccc(Br)cc2)c(=O)n(-c2ccccc2)n1C | 0.4% (inactive) |
| Cc1c(NC(=S)N/N=C/c2cc([N+](=O)[O-])ccc2O)c(=O)n(-c2ccccc2)n1C | 2.17% (inactive) |
| CCCOc1ccc(/C=N/NC(=O)CSCc2ccc([N+](=O)[O-])cc2)cc1OCC | -9.68% (inactive) |
| CC(C)CN(C(=O)C1CCCO1)C1CCS(=O)(=O)C1 (stereo not given) | -6.34% (inactive) |
| O=C(Oc1coc(CSc2ncccn2)cc1=O)c1cccs1 | -4.51% (inactive) |

| Structure (SMILES) | inhibition |
| --- | --- |
| COC(=O)C1=C(CSc2nccn2C)NC(=O)NC1c1cc(C)ccc1C (stereo not given) | 1.93% (inactive) |
| Cc1c(OC(C)C(=O)NCc2ccccn2)ccc2c3c(c(=O)oc12)CCCC3 (stereo not given) | -4.86% (inactive) |
| C=CCOc1ccc(/C=N/NC(=O)CC(=O)NC2CCCCC2)cc1 | 6.03% (inactive) |
| CC1(C(=O)Nc2nc3ccc(S(C)(=O)=O)cc3s2)CC1(Cl)Cl (stereo not given) | 5.4% (inactive) |
| O=C(O)c1ccc(N=N/C(=N\Nc2ccc(C(=O)O)cc2)c2ccccc2)cc1 | 15.3% (inactive) |
| O=C(O)c1cccc(NN=C2c3ccccc3-c3ccccc32)c1 | 10.1% (inactive) |
| CC(=O)c1cccc(NC(=O)CN2C(=O)NC(C)(c3ccc4c(c3)OCCCO4)C2=O)c1 (stereo not given) | 2.48% (inactive) |
| COc1ccccc1CNC(=O)Cn1cc([N+](=O)[O-])ccc1=O | -14% (inactive) |
| Cc1cccc(Nc2nc(-c3cccs3)cs2)n1 | 8.74% (inactive) |
| Cc1cccnc1Nc1nc(-c2ccc(O)cc2)cs1 | 5.7% (inactive) |
| Cc1cccnc1Nc1nc(-c2ccccc2)cs1 | -4.02% (inactive) |
| c1ccc(Nc2nc(-c3ccccn3)cs2)cc1 | 8.8% (inactive) |
| CCCc1nnc(NC(=O)CCC(=O)N2CCN(CCOC(c3ccccc3)c3ccccc3)CC2)s1 | 0.42% (inactive) |
| O=CNCC(=O)NC1CCCCCC1 | -2.65% (inactive) |
| Cc1ccc(OCC(=O)N/N=C/c2cccnc2)cc1C | -11% (inactive) |
| O=C1NC(=O)C(CC(=O)N(c2ccccc2)C2(C(=O)NC3CCCC3)CCCCC2)N1 (stereo not given) | -0.63% (inactive) |
| CC(Oc1ccc(Cl)cc1Cl)C(=O)Nc1ccc(N2CCN(C)CC2)cc1 (stereo not given) | 9.83% (inactive) |
| Cc1ccc(S(=O)(=O)Nc2nc3ccccc3nc2N2CCN(c3ccccc3F)CC2)cc1 | -0.57% (inactive) |
| Cc1ccc(S(=O)(=O)CC(=O)N2CCN(c3ccccc3F)CC2)cc1 | 2.84% (inactive) |
| CCOC(=O)N1CCN(C2=C(NS(=O)(=O)c3ccccc3)C(=O)c3ccccc3C2=O)CC1 | 18.6% (inactive) |
| Cc1ccc(S(=O)(=O)NCC(=O)N2CCN(c3ccccc3F)CC2)cc1 | 11.9% (inactive) |
| CCOC(=O)N1CCN(C2=C(NS(=O)(=O)c3ccc(NC(C)=O)cc3)C(=O)c3ccccc3C2=O)CC1 | 12.4% (inactive) |
| CCN1CCN(C2=C(NS(=O)(=O)c3ccc(C)cc3)C(=O)c3ccccc3C2=O)CC1 | 10.6% (inactive) |
| CCN1CCN(C2=C(NS(=O)(=O)c3ccccc3)C(=O)c3ccccc3C2=O)CC1 | -3.88% (inactive) |
| CC(=O)Nc1ccc(S(=O)(=O)NC2=C(N3CCN(Cc4ccccc4)CC3)C(=O)c3ccccc3C2=O)cc1 | 12.6% (inactive) |
